In publication PMC5540273 (PLoS ONE, 2017):
Read-outs that look alike come from different tables or passages of the source.

Columns and labels:
FLT1 = settings: concentration: 1 μM, replicates: in singlicate; n = 1
FLT3-autoinhibited = settings: concentration: 1 μM, replicates: in singlicate; n = 1
FLT3 = settings: concentration: 1 μM, replicates: in singlicate; n = 1
FLT4 = settings: concentration: 1 μM, replicates: in singlicate; n = 1
FRK = settings: concentration: 1 μM, replicates: in singlicate; n = 1
FYN = settings: concentration: 1 μM, replicates: in singlicate; n = 1
GAK = settings: concentration: 1 μM, replicates: in singlicate; n = 1
GCN2(Kin.Dom.2,S808G) = test system: T1, GCN2(Kin.Dom.2,S808G); settings: concentration: 1 μM, replicates: in singlicate; n = 1
T1 construct: gene EIF2AK4

GRK1 = settings: concentration: 1 μM, replicates: in singlicate; n = 1
GRK2 = test system: T2, GRK2; settings: concentration: 1 μM, replicates: in singlicate; n = 1
T2 construct: gene ADRBK1

GRK3 = test system: T3, GRK3; settings: concentration: 1 μM, replicates: in singlicate; n = 1
T3 construct: gene ADRBK2

GRK4 = settings: concentration: 1 μM, replicates: in singlicate; n = 1
GRK7 = settings: concentration: 1 μM, replicates: in singlicate; n = 1
GSK3A = settings: concentration: 1 μM, replicates: in singlicate; n = 1
GSK3B = settings: n = 1
HASPIN = test system: T4, HASPIN; settings: concentration: 1 μM, replicates: in singlicate; n = 1
T4 construct: gene GSG2

HCK = settings: concentration: 1 μM, replicates: in singlicate; n = 1
HIPK1 = settings: concentration: 1 μM, replicates: in singlicate; n = 1
HIPK2 = settings: concentration: 1 μM, replicates: in singlicate; n = 1
HIPK3 = settings: concentration: 1 μM, replicates: in singlicate; n = 1
[1] = concentration: 1 μM, replicates: in singlicate
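Further: KINOMEscan kinase panel screen.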

SMILES: COC(=O)C(NC(=O)NC1CCN(c2ccnc(Nc3ccc(F)cc3)n2)C1)c1ccccc1 (stereo not shown) [GSK1379712]
- %Inh (FLT1): 14%
- %Inh (FLT3-autoinhibited): 8%
- %Inh (FLT3): 0%
- %Inh (FLT4): 0%
- %Inh (FRK): 0%
- %Inh (FYN): 31%
- %Inh (GAK): 0%
- %Inh (GCN2(Kin.Dom.2,S808G)): 2%
- %Inh (GRK1): 0%
- %Inh (GRK2): 4%
- %Inh (GRK3): 18%
- %Inh (GRK4): 0%
- %Inh (GRK7): 0%
- %Inh (GSK3A): 16%
- %Inh (GSK3B; [1]): 4%
- %Inh (HASPIN): 0%
- %Inh (HCK): 0%
- %Inh (HIPK1): 12%
- %Inh (HIPK2): 0%
- %Inh (HIPK3): 48%

SMILES: Cc1ccc(NC(=O)Nc2ccc(Cl)c(C(F)(F)F)c2)cc1-c1ccc(C(=O)Nc2ccncc2)cc1 [GSK1398470]
- %Inh (FLT1): 23%
- %Inh (FLT3-autoinhibited): 0%
- %Inh (FLT3): 27%
- %Inh (FLT4): 0%
- %Inh (FRK): 42%
- %Inh (FYN): 44%
- %Inh (GAK): 14%
- %Inh (GCN2(Kin.Dom.2,S808G)): 15%
- %Inh (GRK1): 0%
- %Inh (GRK2): 0%
- %Inh (GRK3): 0%
- %Inh (GRK4): 10%
- %Inh (GRK7): 0%
- %Inh (GSK3A): 21%
- %Inh (GSK3B; [1]): 10%
- %Inh (HASPIN): 10%
- %Inh (HCK): 0%
- %Inh (HIPK1): 0%
- %Inh (HIPK2): 0%
- %Inh (HIPK3): 0%

SMILES: COc1ccc(CSc2nnc(-c3ccc4c(c3)CCO4)o2)cc1
- %Inh (FLT1): 0%
- %Inh (FLT3-autoinhibited): 0%
- %Inh (FLT3): 0%
- %Inh (FLT4): 0%
- %Inh (FRK): 0%
- %Inh (FYN): 0%
- %Inh (GAK): 0%
- %Inh (GCN2(Kin.Dom.2,S808G)): 33%
- %Inh (GRK1): 0%
- %Inh (GRK2): 0%
- %Inh (GRK3): 3%
- %Inh (GRK4): 1%
- %Inh (GRK7): 0%
- %Inh (GSK3A): 75%
- %Inh (GSK3B; 1 µM): 0%
- %Inh (HASPIN): 42%
- %Inh (HCK): 0%
- %Inh (HIPK1): 9%
- %Inh (HIPK2): 0%
- %Inh (HIPK3): 0%

SMILES: Cc1ccc(NC(=O)Nc2ccccc2)cc1-c1ccc(C(=O)Nc2ccncc2)cc1 [GSK1398471]
- %Inh (FLT1): 32%
- %Inh (FLT3-autoinhibited): 0%
- %Inh (FLT3): 36%
- %Inh (FLT4): 21%
- %Inh (FRK): 61%
- %Inh (FYN): 33%
- %Inh (GAK): 4%
- %Inh (GCN2(Kin.Dom.2,S808G)): 50%
- %Inh (GRK1): 2%
- %Inh (GRK2): 0%
- %Inh (GRK3): 0%
- %Inh (GRK4): 0%
- %Inh (GRK7): 0%
- %Inh (GSK3A): 12%
- %Inh (GSK3B; [1]): 11%
- %Inh (HASPIN): 1%
- %Inh (HCK): 0%
- %Inh (HIPK1): 0%
- %Inh (HIPK2): 0%
- %Inh (HIPK3): 13%

SMILES: CNCc1ccc2nc(NC(=O)c3ccc(C(C)(C)C)cc3)cn2c1
- %Inh (FLT1): 27%
- %Inh (FLT3-autoinhibited): 19%
- %Inh (FLT3): 66%
- %Inh (FLT4): 29%
- %Inh (FRK): 1%
- %Inh (FYN): 6%
- %Inh (GAK): 5%
- %Inh (GCN2(Kin.Dom.2,S808G)): 0%
- %Inh (GRK1): 13%
- %Inh (GRK2): 39%
- %Inh (GRK3): 36%
- %Inh (GRK4): 0%
- %Inh (GRK7): 10%
- %Inh (GSK3A): 3%
- %Inh (GSK3B; [1]): 11%
- %Inh (HASPIN): 5%
- %Inh (HCK): 3%
- %Inh (HIPK1): 17%
- %Inh (HIPK2): 13%
- %Inh (HIPK3): 17%

SMILES: COc1cccc(CNC(=O)NC2CCN(c3ccnc(Nc4ccc(F)cc4)n3)C2)c1 (stereo not shown) [GSK1379723]
- %Inh (FLT1): 31%
- %Inh (FLT3-autoinhibited): 0%
- %Inh (FLT3): 0%
- %Inh (FLT4): 12%
- %Inh (FRK): 16%
- %Inh (FYN): 0%
- %Inh (GAK): 12%
- %Inh (GCN2(Kin.Dom.2,S808G)): 0%
- %Inh (GRK1): 13%
- %Inh (GRK2): 0%
- %Inh (GRK3): 37%
- %Inh (GRK4): 6%
- %Inh (GRK7): 5%
- %Inh (GSK3A): 11%
- %Inh (GSK3B; [1]): 13%
- %Inh (HASPIN): 0%
- %Inh (HCK): 0%
- %Inh (HIPK1): 0%
- %Inh (HIPK2): 0%
- %Inh (HIPK3): 36%

SMILES: COc1cc2ncnc(Nc3cccc(Br)c3)c2cc1OC.Cl [GI230329]
- %Inh (FLT1): 21%
- %Inh (FLT3-autoinhibited): 0%
- %Inh (FLT3): 0%
- %Inh (FLT4): 0%
- %Inh (FRK): 15%
- %Inh (FYN): 16%
- %Inh (GAK): 87%
- %Inh (GCN2(Kin.Dom.2,S808G)): 0%
- %Inh (GRK1): 0%
- %Inh (GRK2): 36%
- %Inh (GRK3): 26%
- %Inh (GRK4): 0%
- %Inh (GRK7): 0%
- %Inh (GSK3A): 0%
- %Inh (GSK3B; [1]): 0%
- %Inh (HASPIN): 20%
- %Inh (HCK): 24%
- %Inh (HIPK1): 0%
- %Inh (HIPK2): 0%
- %Inh (HIPK3): 0%

SMILES: Cc1cnc(N)c(/C=C/c2cncc(C(=O)NCCc3ccc(Cl)cc3Cl)c2)c1.Cl [GSK190937]
- %Inh (FLT1): 0%
- %Inh (FLT3-autoinhibited): 0%
- %Inh (FLT3): 2%
- %Inh (FLT4): 7%
- %Inh (FRK): 6%
- %Inh (FYN): 20%
- %Inh (GAK): 29%
- %Inh (GCN2(Kin.Dom.2,S808G)): 3%
- %Inh (GRK1): 0%
- %Inh (GRK2): 0%
- %Inh (GRK3): 6%
- %Inh (GRK4): 0%
- %Inh (GRK7): 0%
- %Inh (GSK3A): 5%
- %Inh (GSK3B; [1]): 0%
- %Inh (HASPIN): 29%
- %Inh (HCK): 0%
- %Inh (HIPK1): 0%
- %Inh (HIPK2): 0%
- %Inh (HIPK3): 26%

SMILES: CNc1nc(-c2ccc3c(N)n[nH]c3c2)cc(N2C[C@@H](C(=O)NC3CCCCC3)OC[C@H]2C)n1 [GSK2375584]
- %Inh (FLT1): 25%
- %Inh (FLT3-autoinhibited): 20%
- %Inh (FLT3): 0%
- %Inh (FLT4): 0%
- %Inh (FRK): 4%
- %Inh (FYN): 6%
- %Inh (GAK): 0%
- %Inh (GCN2(Kin.Dom.2,S808G)): 0%
- %Inh (GRK1): 12%
- %Inh (GRK2): 0%
- %Inh (GRK3): 37%
- %Inh (GRK4): 4%
- %Inh (GRK7): 0%
- %Inh (GSK3A): 10%
- %Inh (GSK3B; [1]): 14%
- %Inh (HASPIN): 30%
- %Inh (HCK): 0%
- %Inh (HIPK1): 24%
- %Inh (HIPK2): 0%
- %Inh (HIPK3): 2%

SMILES: O=C1NC(=O)C(c2ccc(Cl)cc2)=C1Nc1ccc(O)cc1 [SB-340867]
- %Inh (FLT1): 0%
- %Inh (FLT3-autoinhibited): 0%
- %Inh (FLT3): 6%
- %Inh (FLT4): 0%
- %Inh (FRK): 0%
- %Inh (FYN): 0%
- %Inh (GAK): 0%
- %Inh (GCN2(Kin.Dom.2,S808G)): 0%
- %Inh (GRK1): 0%
- %Inh (GRK2): 0%
- %Inh (GRK3): 0%
- %Inh (GRK4): 0%
- %Inh (GRK7): 0%
- %Inh (GSK3A): 29%
- %Inh (GSK3B; 1 µM): 0%
- %Inh (HASPIN): 9%
- %Inh (HCK): 0%
- %Inh (HIPK1): 0%
- %Inh (HIPK2): 0%
- %Inh (HIPK3): 0%

SMILES: Nc1cccc(-c2ccc3c(N)n[nH]c3c2)n1 [GSK2192730]
- %Inh (FLT1): 0%
- %Inh (FLT3-autoinhibited): 13%
- %Inh (FLT3): 0%
- %Inh (FLT4): 0%
- %Inh (FRK): 0%
- %Inh (FYN): 29%
- %Inh (GAK): 17%
- %Inh (GCN2(Kin.Dom.2,S808G)): 0%
- %Inh (GRK1): 21%
- %Inh (GRK2): 0%
- %Inh (GRK3): 0%
- %Inh (GRK4): 13%
- %Inh (GRK7): 19%
- %Inh (GSK3A): 19%
- %Inh (GSK3B; [1]): 26%
- %Inh (HASPIN): 39%
- %Inh (HCK): 0%
- %Inh (HIPK1): 23%
- %Inh (HIPK2): 0%
- %Inh (HIPK3): 25%
